Test results from PubChem BioAssay AID1377 (University of Pittsburgh Molecular Library Screening Center, 2008).
Hit rate of the full screen: of about 220,000 compounds, about 830 (0.38%) were called active. The sample as a whole holds a higher share of actives than the screen did. A number with no mark means an inactive call.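 Rule for the calls: active = activation, scaled between plate controls, above about 75% (limit read from the data); inactive = activation under that limit.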

Test: rescue of L929 cells from zVAD death – primary screen (AID 1377);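 note: 0% = zVAD with DMSO and 100% = DMSO alone without zVAD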
Conditions: L929 zVAD necroptosis rescue, ATP luminescence, 24 h, at 10 µM, hits give high values; with zVAD 60 µM unless noted

In order of falling viability rescue:
1. COc1ccc(-c2csc(Nc3ccccn3)n2)cc1  1.69%
2. CCOc1ccc(NC(=O)c2ccc(CSc3nnnn3C)cc2)cc1  1.6%
3. COc1ccc(-c2cc(C(=O)NC(Cc3c[nH]c4ccccc34)C(=O)O)c(C)o2)cc1OC (stereo not given)  1.33%
4. CN1CCN(C2=NCCO2)CC1  1%
5. COc1ccc(Nc2nc(-c3ccccc3)cs2)cc1  0.79%
6. COc1ccc2nc(Nc3nc4ccc(NC(C)=O)cc4s3)sc2c1  0.58%
7. CCOC(=O)c1cc(Sc2ccccc2N)cc(C(=O)OCC)n1  0.51%
8. CCN(CC)S(=O)(=O)c1ccc(Cl)c(NC(=O)c2ccncc2)c1  0.44%
9. CC(C)NC(=S)NN=C1CCCCCCCCCCC1  0.38%
10. COc1ccc2nc(NC(=O)c3ccc(Br)s3)sc2c1  0.35%
11. COc1ccc(Nc2nc(NCc3ccco3)nc(N/N=C/c3ccccc3Cl)n2)cc1  0.33%
12. Cc1cc(C)nc(-n2nc(C)cc2NC(=O)c2ccc(F)cc2F)n1  0.15%
13. Cc1ccc(CNC(=O)c2cccnc2Cl)cc1  0.12%
14. CCOC(=O)C1(CCOc2ccccc2)CCN(C(=O)c2cncs2)CC1  -0.01%
15. CC1=NNC(=O)C1CC(=O)N/N=C/c1ccncc1 (stereo not given)  -0.36%
16. Cc1ccc(-c2csc(N(Cc3ccco3)C(=O)c3cccs3)n2)cc1  -0.54%
17. COc1cc2c(C(=O)N3CCN(C)CC3)c(CSc3ccccc3)n(C)c2cc1Br  -0.59%
18. O=C(N/N=C/c1cccc([N+](=O)[O-])c1)c1ccncc1  -0.83%
19. O=C(Nc1cccc2c1N(C(=O)c1ccco1)CCC2)c1ccco1  -0.96%

In the case of `COc1ccc2nc(NC(=O)NC3CCCCC3)sc2c1`, the viability rescue is reported as 85.7% (active).
In the case of `COc1cc(OC)c(OC)cc1/C=N/Nc1ncnc2c1[nH]c1ccc(C)cc12`, the viability rescue is reported as 78.9% (active).
For `Cc1cc(C)nc(-n2nc(C)cc2NC(=O)c2ccc(Br)o2)n1`, the viability rescue was 82.2% [with zVAD 20 µM] (active).
For `COc1ccc(-c2csc(Nc3ccc(O)cc3)n2)cc1`, the viability rescue was 93% (active).
With `CCN(CC)S(=O)(=O)c1ccc(NC(=O)c2cccnc2Cl)c(NC(=O)c2cccnc2Cl)c1` the viability rescue was 82.2% (active).
For `COc1ccc(-n2cnc3cc(NCc4ccco4)ccc32)cc1`, the viability rescue was 79.9% (active).

In order of falling viability rescue:
1. CC(C)OCCCNc1ncnc2c1[nH]c1ccc(F)cc12  4.34% [with zVAD 20 µM]
2. COc1ccc(Nc2nc(Cl)nc(NCc3ccco3)n2)cc1  0.2% [with zVAD 20 µM]
3. Cc1cccc(-n2nc3c(c2NC(=O)c2ccc(Br)o2)CSC3)c1C  0.18% [with zVAD 20 µM]
4. Cc1ccc2[nH]c3c(=O)n(Cc4ccccn4)cnc3c2c1  0.13% [with zVAD 20 µM]
5. Cc1nn(C)c(Oc2ccccc2)c1CCNS(=O)(=O)c1ccc(F)cc1  0.02% [with zVAD 20 µM]
